IMPase cell inh = cell-permeable inhibitors of inositol monophosphatase (IMPase) | P97697 | CHO-M1 cells, IP1 accumulation, HTRF TR-FRET ratio | inhibition (IP1 accumulation), % at 46.1 µM | 120,000 tested, under 10 active; active = well fitted curve in the direction sought with a large enough effect in the signal ratio, not every such curve was filed as active; inconclusive = small, poorly fitted or top-dose-only effect, or a change in a side signal; inactive = no such curve, though single readings can be large or run the other way; the % refers to the signal ratio;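 also: cells stimulated with carbachol in lithium chloride buffer; plate controls were DMSO basal wells for no effect and reference inhibitor wells for full effect; higher means more IMPase inhibition seen as more IP1 and lower FRET ratio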
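Cellular IMPase inhibition is scored as a rise in cytosolic IP1, detected by competitive TR-FRET between d2-labelled IP1 and a europium anti-IP1 antibody. M1-expressing CHO cells were stimulated with carbachol for 30 min at 37C, with lithium (50 mM LiCl) present in the buffer.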
HPGD inh = blocks human HPGD enzyme activity; AID 894; purified HPGD, NADH fluorescence kinetic, PGE2 substrate; P15428; Potency, µM, for inactives: top-dose activity change, negative = inhibition, most hits filed as inhibitors; actives 4.3% (n = 150,000); active = well fitted inhibition curve with a large enough effect, not every such curve was filed as active; inconclusive = small, poorly fitted or top-dose-only effect, or another doubt; inactive = no such curve, though single readings can be large or run the other way; also: potency is read from the fitted curve at half-maximal effect
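20 nM HPGD preincubated 15 min at room temperature with compound in 50 mM Tris-HCl pH 8, 0.01% Tween 20. Started with 1 mM NAD+ and 30 uM prostaglandin E2; NADH fluorescence (360/450 nm) read 5 times over 30-s intervals, last minus first.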
ALOX12 inhib = blocks human 12-lipoxygenase activity. P18054. purified 12-hLO, xylenol orange hydroperoxide absorbance. Potency, µM (doses to about 57.1 µM), without a hit: top-dose activity change, negative = inhibition, most hits filed as inhibitors. actives 0.12% (n = 150,000). AID 1452; also: potency is read from the fitted curve at half-maximal effect; nearly all actives have a fitted effect of over 55% in size
Target sequence (P18054 whole entry, looked up): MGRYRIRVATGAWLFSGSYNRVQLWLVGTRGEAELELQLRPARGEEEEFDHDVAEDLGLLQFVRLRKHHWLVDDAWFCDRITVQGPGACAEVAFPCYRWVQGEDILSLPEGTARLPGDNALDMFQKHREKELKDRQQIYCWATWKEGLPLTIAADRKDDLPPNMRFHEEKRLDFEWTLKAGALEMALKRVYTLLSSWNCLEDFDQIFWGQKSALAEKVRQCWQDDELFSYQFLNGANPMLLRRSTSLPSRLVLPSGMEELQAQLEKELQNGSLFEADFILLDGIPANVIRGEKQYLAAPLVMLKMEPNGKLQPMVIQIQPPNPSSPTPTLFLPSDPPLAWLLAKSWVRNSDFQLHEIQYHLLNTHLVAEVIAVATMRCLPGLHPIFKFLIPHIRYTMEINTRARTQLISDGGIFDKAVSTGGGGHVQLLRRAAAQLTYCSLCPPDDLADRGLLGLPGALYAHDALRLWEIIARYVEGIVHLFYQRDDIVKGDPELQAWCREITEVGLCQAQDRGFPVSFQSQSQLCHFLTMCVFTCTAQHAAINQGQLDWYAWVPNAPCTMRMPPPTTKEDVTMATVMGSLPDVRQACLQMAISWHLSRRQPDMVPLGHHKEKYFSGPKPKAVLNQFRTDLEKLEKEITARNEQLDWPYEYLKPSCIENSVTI
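Hydroperoxide formation by human 12-lipoxygenase from 40 uM arachidonic acid was followed colorimetrically via ferric-xylenol orange complex, using the 573/405 nm absorbance ratio. Enzyme concentration was 150 nM, with 30 min reaction at room temperature.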
IMPase Li cell = cell-permeable IMPase inhibitors with lithium potentiation; Potency, µM (doses to about 59.4 µM), inactives show at the highest dose activity, negative = IMPase inhibition, hits mostly inhibitors; AID 1457; actives 0.35% (n = 210,000); CHO-M1 cells, IP1 TR-FRET (IP-One), carbachol + lithium;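 also: IP1 builds up when IMPase is blocked and the TR-FRET signal falls; potency is read from the fitted curve at half-maximal effect; plate controls were basal vehicle for no effect and high inhibitor control for full effect; nearly all actives have a fitted effect of over 50% in size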
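Readout is a homogeneous TR-FRET IP1 immunoassay (Ex 320, Em 665 and 620), where raised cytosolic IP1 lowers signal. Cells were CHO-M1 treated 30 min at 37C with test compounds plus a little lithium; AC50 values came from Hill-equation fitting.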
ALDH1A1 block = inhibitors of human aldehyde dehydrogenase 1A1 | Purified ALDH1A1, NADH fluorescence, propionaldehyde substrate | Potency, µM (titrated, usually from 75.3 µM), inactives show at the highest dose activity, negative = inhibition, hits mostly inhibitors | actives 7.3% (n = 220,000); active = well fitted inhibition curve with a large enough effect, not every such curve was filed as active; inconclusive = small, poorly fitted or top-dose-only effect, or another doubt; inactive = no such curve, though single readings can be large or run the other way;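 also: potency is read from the fitted curve at half-maximal effect; plate controls were no enzyme wells and a reference inhibitor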
PNC inhibitor = perinucleolar compartment assembly inhibition | PC3M PTB-GFP, PNC prevalence imaging, 16 h; hits give low values | activity change (PNC), negative = inhibition, % at 10 µM | actives 3.1% (n = 140,000);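 active = readout at or below -70, meaning at least 70% loss of cells showing the perinucleolar compartment, a nuclear body marking cancer cells; inconclusive = readout between -30 and a set limit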;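 also: plate controls were DMSO wells for no effect and camptothecin positive control wells for full effect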
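Compounds are pinned in duplicate onto adhered PC3M cells stably expressing GFP-tagged PTB and incubated 16 h at 37 C. Cells are then fixed, nuclei stained with Hoechst, and PNC-positive cells counted.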
Numbers without * were called inactive; ? = inconclusive; nt = no result given; [ ] = dose if it differs, or a comment. An excerpt weighted towards active compounds, which were near 11% of everything screened. Unless noted, calls follow the shape of the dose curve; as a rule, active = well fitted curve in the direction sought with a large enough effect; inconclusive = small, poorly fitted or top-dose-only effect, or another doubt; inactive = no such curve, though single readings can be large; an effect the other way counts as inactive or inconclusive. Unless noted, % is scaled to controls: 0 for no effect and ±100 for the full control effect.

SMILES	IMPase cell inh	HPGD inh	ALOX12 inhib	IMPase Li cell	ALDH1A1 block	PNC inhibitor
CN(C)c1ccc(C(=O)Nc2nc3c(s2)CCCC3)cc1	4	?	0%	14%	?	-8
Fc1ccc(NCc2ccccc2-c2nnc(-c3ccccc3Cl)o2)cc1	-3	nt	nt	nt	nt	nt
Cc1cc(C)n(C(=O)CNC(=O)CCc2ccccc2)n1	0	16µM*	-7%	10%[38.3 µM]	5%	?
FC(F)(F)c1ccccc1-c1nc(N2CCNCC2)c2ccccc2n1	nt	-12%	1%	-1%	?	nt
CCOC(=O)c1nnn(-c2nonc2N)c1CSc1ccccc1	1	2%	3%	54%[38.3 µM]	?	17
O=C(CSc1nncn1-c1cccnc1)N(c1ccccc1)c1ccccc1	nt	nt	nt	4%	16µM*	nt
O=c1[nH]c(=S)c2[nH]c(=O)n(-c3ccccc3)c2[nH]1	nt	-16%	3%[11.4 µM]	1%	0%[13.5 µM]	nt
CCOC(=O)C1C(=O)CC(C)(O)C(C(=O)OCC)C1c1ccc(OC)cc1 (configuration not stated)	-6	-7%	-11%	-22%[38.3 µM]	6%	?
Cc1csc(NC(=O)c2cc3c(s2)-c2ccccc2OC3)n1	-5	?	8%	1%	?	41
COC(=O)c1c(O)cc(=O)n2c1CCCCC2	nt	nt	nt	15%	1.8µM*	nt
CC(CC1C(C#N)=C(N)SC(N)=C1C#N)c1ccccc1 (configuration not stated)	3	14µM*	-7%	-25%[38.3 µM]	10µM*	16
COc1ccc(Cc2nnc(NC(=O)Cn3cnc4c3c(=O)n(C)c(=O)n4C)s2)cc1OC	9	14µM*	11%	-7%[38.3 µM]	?	-11
CCC(=O)c1ccc(OCc2ccc(C(=O)OC)o2)c(OC)c1	1	22µM*	-12%	17%[38.3 µM]	?	?
CCOC(=O)C1C(C(=O)OC)=C(c2ccc(F)cc2)c2ccc(OC)cc2N1S(=O)(=O)C(F)(F)F (configuration not stated)	nt	-29%	-1%[0.00818 µM]	17%	?	nt
Cc1cc2ccccc2n1CCNC(=O)COc1ccccc1	-3	-5%	-7%	6%[38.3 µM]	3%	-103*
O=S(=O)(c1ccccc1)N1CCC[C@@]2(CCN(c3ccccc3)C2)C1	nt	-12%	-6%	10%	?	nt
COc1ccc(CCCC(=O)NC2CCCCC2C)c(C)c1 (configuration not stated)	9	3.5µM*	-1%	-6%[38.3 µM]	16µM*	6
COc1ccc(C(=O)N2CCC3(CC2)CN(C(=O)NC(C)C)C3)cc1	nt	-2%	-3%	-3%	7%	nt
CCc1c2c(nc3cccc(C(C)C)c13)-c1cccc(=O)n1C2	nt	?	-7%	-2%	?	nt
Oc1ccccc1/C=N/Nc1ccccc1	nt	?	-13%	7%	?	61
Clc1ccc(-c2nnc(CSc3nnc(-c4cccs4)o3)o2)cc1	-11	-12%	-8%	18%[38.3 µM]	-5%	-16
CC12CCC(c3c(CO)nn(-c4ccccc4)c31)C2(C)C (configuration not stated)	-4	0%	1%	-3%[38.3 µM]	?	?
CC1(C)CC(=O)C(Sc2nnc(-c3ccc(O)cc3)n2CC2CCCO2)C(=O)C1 (configuration not stated)	3	-12%	4%	-11%[38.3 µM]	19µM*	?
N#Cc1nc(COc2ccccc2F)oc1NCCc1ccccc1	7	13µM*	1%	28%[38.3 µM]	-10%	?
COC(=O)c1cc(=O)n2c(-c3ccc(OC)cc3)csc2n1	-5	-10%	2%	4%[38.3 µM]	5µM*	20
SMILES	IMPase cell inh	HPGD inh	ALOX12 inhib	IMPase Li cell	ALDH1A1 block	PNC inhibitor
CCOC(=O)C1=C(N)OC2=C(C(=O)CCC2)C1c1ccc(C)s1 (configuration not stated)	11	-13%	-9%	19%[38.3 µM]	?	-107*
COc1cccc(S(=O)(=O)c2nc(C)c3c(n2)CCC3)c1	nt	nt	nt	-2%	6.3µM*	nt
CN(C)c1ccc(S(=O)(=O)c2ccc(Cl)cc2)cc1	10	?	-5%	-12%[38.3 µM]	?	-6
O=C(c1ccc(Cn2cc(Br)cn2)o1)n1cccn1	11[1.84 µM]	-2%	-7%	15%[38.3 µM]	-13%	-83*
c1ccc(Sc2ncnc3c2oc2ccccc23)cc1	-10	32µM*	1%	-3%[38.3 µM]	?	73
CNC(=O)C1CCN(C(=O)c2ccc(-c3ccccc3)cc2)CC1	-4	-12%	11%	30%[38.3 µM]	?	26
Oc1ccc(C(=S)N2CCCCCC2)cc1	-2	?	4%	0%[38.3 µM]	?	15
O=C(c1ccc(-n2c(=O)c(=O)[nH]c3ccccc32)cc1)N1CCCN(Cc2ccccc2)CC1	nt	-7%	0%	nt	?	nt
CC(=O)Nc1ccc(SCC(=O)c2cc(C)n(C)c2C)cc1	1	-3%	5%	-7%[38.3 µM]	-7%	-19
COc1ccc(CNC(=O)C2CC(=O)N(c3ccc(OCC(=O)N4CCCCC4)cc3)C2)cc1 (configuration not stated)	-19	14µM*	4%	19%[38.3 µM]	?	-2
COc1cc(OC)c(-c2nn3c(-c4ccncc4)nnc3s2)cc1OC	2	-10%	4%	13%[38.3 µM]	8%	-136*
O=C(c1ccco1)N1N=C(C2CCCCC2)CC1(O)C(F)(F)F (configuration not stated)	nt	nt	nt	4%	6.3µM*	nt
COc1ccc(/C=N/NC(=O)CC(=O)NC2CCCCC2)cc1	nt	nt	nt	-3%	-8%	nt
CCOC(=O)CCc1c(C)nc2cc(-c3ccccc3OC)[nH]n2c1=O	-7	?	2%	22%[38.3 µM]	?	?
CCn1c2ccccc2c2cc(N=C3SC(CC(=O)Nc4ccccc4OC)C(=O)N3CCOC)ccc21 (configuration not stated)	nt	-16%	-12%	-5%	8%	-98*
COc1ccccc1CNc1nc(-c2ccccc2CN(C)C)nc2ccccc12	nt	-5%	2%	13%	-2%	nt
Fc1ccc(CNC(=S)Nc2ccc(Cl)cc2)cc1	-2	-15%	-6%	1%[38.3 µM]	2%	23
CCN(CC)S(=O)(=O)c1ccc(OC)c(NC(=O)c2cccs2)c1	nt	nt	nt	19%	?	nt
CC(=O)NC1C(=O)N=C(SCC(=O)Nc2sc3c(c2C#N)CCCCCC3)NC1=O (configuration not stated)	nt	nt	nt	-1%	40µM*	nt
CC(C)(C)OC(=O)[C@H](Cc1ccccc1)NC(=O)c1nc[nH]c1C(=O)NC1CCN(C(=O)OC(C)(C)C)CC1	nt	nt	nt	17%	0%	nt
CCOC(=O)c1c(N)nn(C(=O)CC)c1-c1ccccc1	4	-17%	3%	5%	0%	-100*
